The text below walks through data of PubChem BioAssay.

The nature of experiment [1]: compound effects on lung adenocarcinoma cell viability – A549, calcein-AM fluorescence, 48 h, basal, profiling panel (AID 1162). Further: test concentration not given here. The note with it: higher = more signal.
Experiment [2] in a line: compound effects on differentiated 3T3-L1 adipocyte viability – cell-based, 3T3-L1 adipocytes, calcein-AM fluorescence, 48 h, basal, profiling panel (AID 1163). Further: test concentration not given here. To be noted: 3T3-L1 adipocytes viability, higher = more signal.
A short description of experiment [3]: compound effects on hepatocellular carcinoma cell viability – HepG2, calcein-AM fluorescence, 48 h, basal, profiling panel (AID 1164). Further: test concentration not given here. The note with it: higher = more signal.
Experiment [4] in a line: compound effects on multiple myeloma cell viability – MM1S, calcein-AM fluorescence, 48 h, basal, profiling panel (AID 1165).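 Further: viability of MM1S multiple myeloma cells under basal unstimulated conditions; test concentration not given here.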 To be noted: higher = more signal.
Experiment [5] in a line: calcein-AM signal in unstimulated myeloma cells – cell-based, calcein-AM fluorescence, 48 h, PK04 Diversity Set, profiling panel (AID 1166).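 Further: cells grown under basal conditions without added stimulus; test concentration not given here.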 To be noted: RPMI8226 myeloma viability, higher = more signal.
Experiment [6] is described as follows: JC-1 mitochondrial signal, unstimulated HepG2 cells – cell-based, JC-1 fluorescence, 24 h, 100 nL compound, profiling panel (AID 1167). Further: test concentration not given here. The note with it: HepG2 mitochondrial potential, higher = more signal.
The nature of experiment [7]: JC-1 mitochondrial signal, unstimulated adipocytes – cell-based, JC-1 fluorescence, 3T3-L1 adipocytes, 24 h, 100 nL compound, profiling panel (AID 1168). Further: test concentration not given here. To be noted: JC-1 mitochondrial fluorescence, higher = more signal, called active from +8 up or from −8 down.
Experiment [8] is described as follows: JC-1 mitochondrial signal, unstimulated myeloma cells – cell-based, JC-1 fluorescence, RPMI8226, 24 h, 100 nL compound, profiling panel (AID 1169). Further: test concentration not given here. To be noted: JC-1 mitochondrial potential fluorescence, higher = more signal.
Experiment [9] is described as follows: JC-1 mitochondrial signal, unstimulated MM1S myeloma – cell-based, JC-1 fluorescence, 24 h, 100 nL compound, profiling panel (AID 1170). Further: test concentration not given here. The note with it: MM1S mitochondrial potential, higher = more signal.
Experiment [10] is described as follows: resazurin metabolic signal in A549 cells – cell-based, resazurin fluorescence, 24 h, PK04 Diversity Set, profiling panel (AID 1171). Further: test concentration not given here. The note with it: A549 viability, higher = more signal, called active from +8 up or from −8 down.
Experiment [11] can be described thus: resazurin metabolic signal in HepG2 cells – cell-based, resazurin fluorescence, 24 h, PK04 Diversity Set, profiling panel (AID 1172). Further: test concentration not given here. The note with it: HepG2 viability, higher = more signal. Background: Resazurin is reduced to fluorescent resorufin, in cell work by metabolically active cells.
Experiment [12] is described as follows: budding yeast growth changes without added modifier – OD600, strain BY4716, 24 h, basal condition, primary screen (AID 1173). The note with it: S. cerevisiae BY4716 growth, OD600, 24 h; higher = more signal, called active from +8 up or from −8 down.
Experiment [13] can be described thus: viability profiling in MM1S myeloma cells – cell-based, resazurin fluorescence, basal, 24 h, PK04 Diversity Set, profiling panel (AID 1174). Further: test concentration not given here. To be noted: higher = more signal, called active from +8 up or from −8 down.
Experiment [14] has as its target Dihydroorotate dehydrogenase (quinone), mitochondrial (Plasmodium falciparum (isolate 3D7)) (UniProt Q08210). The experiment can be described thus: inhibition of P. falciparum DHODH – biochemical, C-terminal His tag, absorbance 600 nm, primary screen (AID 1175).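 Further: recombinant parasite enzyme with a five histidine tag at its C terminus; test concentration not given here.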 The note with it: PfDHODH enzyme, DCIP absorbance 600 nm; higher = more signal, called active from +8 up or from −8 down.

Experiment [15] can be described thus: inhibition of PAO1 biofilm formation – strain PAO1, LB-PBS medium, absorbance 600 nm, primary screen (AID 1176). Further: test concentration not given here. The note with it: P. aeruginosa PAO1 growth/biofilm, A600, 12 h; higher = more signal.
Experiment [16] in a line: growth modulation of vineyard yeast isolate – strain RM11-1a, OD600, basal, 24 h, primary screen (AID 1177).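 Further: cultures grown under basal conditions with no added stressor; test concentration not given here.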 To be noted: S. cerevisiae RM11-1a growth, OD600, 24 h; higher = more signal, called active from +8 up or from −8 down.
A short description of experiment [17]: growth of efflux-deficient E. coli DRC39 – strain DRC39, OD650, 24 h, E. coli filamentation inducers, primary screen (AID 1178).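 Further: growth measured as culture turbidity by optical density at 650 nm; test concentration not given here.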 The note with it: E. coli DRC39 acrAB, higher = more signal, called active from +8 up or from −8 down.
Experiment [18] can be described thus: growth of efflux-deficient E. coli DRC39 – strain DRC39, OD650, 48 h, E. coli filamentation inducers, primary screen (AID 1179).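 Further: screen aims at cell division blockers that make cells filament.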 To be noted: E. coli DRC39 delta-acrAB growth, higher = more signal, called active from +8 up or from −8 down.
Experiment [19] can be described thus: viability profiling in RPMI8226 myeloma cells – cell-based, resazurin fluorescence, basal, 24 h, PK04 Diversity Set, profiling panel (AID 1180).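 Further: RPMI8826 multiple myeloma cell line at 5000 cells per well; test concentration not given here.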 The note with it: higher = more signal.
Experiment [20] concerns the target E3 ubiquitin-protein ligase XIAP (Homo sapiens) (UniProt P98170). The experiment can be described thus: small molecules binding XIAP protein – biophysical, small-molecule microarray, fluorescence 635 nm, primary screen (AID 1181).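 Further: score merges 667 nm emission and signal to noise over triplicate slides.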 The note with it: higher = more signal.

Molecules are shown by their SMILES. The source made the active and inactive calls. Unless noted, how the calls were made is not given here.

E3 ubiquitin-protein ligase XIAP (Homo sapiens), sequence (P98170 whole entry, looked up): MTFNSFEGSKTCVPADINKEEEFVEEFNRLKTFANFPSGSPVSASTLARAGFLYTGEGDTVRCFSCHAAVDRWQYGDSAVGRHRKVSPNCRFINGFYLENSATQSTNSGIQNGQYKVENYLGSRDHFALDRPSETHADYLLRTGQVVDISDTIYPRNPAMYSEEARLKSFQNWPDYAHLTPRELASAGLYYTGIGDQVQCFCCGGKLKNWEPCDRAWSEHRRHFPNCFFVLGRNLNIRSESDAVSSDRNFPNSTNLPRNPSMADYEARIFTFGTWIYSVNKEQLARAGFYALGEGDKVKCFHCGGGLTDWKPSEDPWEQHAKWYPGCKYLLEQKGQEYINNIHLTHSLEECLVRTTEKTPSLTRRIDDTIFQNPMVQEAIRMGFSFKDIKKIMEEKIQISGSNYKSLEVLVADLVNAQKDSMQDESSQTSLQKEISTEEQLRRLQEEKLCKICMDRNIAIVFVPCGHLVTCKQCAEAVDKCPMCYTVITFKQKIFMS
Dihydroorotate dehydrogenase (quinone), mitochondrial (Plasmodium falciparum (isolate 3D7)), sequence (Q08210 whole entry, looked up): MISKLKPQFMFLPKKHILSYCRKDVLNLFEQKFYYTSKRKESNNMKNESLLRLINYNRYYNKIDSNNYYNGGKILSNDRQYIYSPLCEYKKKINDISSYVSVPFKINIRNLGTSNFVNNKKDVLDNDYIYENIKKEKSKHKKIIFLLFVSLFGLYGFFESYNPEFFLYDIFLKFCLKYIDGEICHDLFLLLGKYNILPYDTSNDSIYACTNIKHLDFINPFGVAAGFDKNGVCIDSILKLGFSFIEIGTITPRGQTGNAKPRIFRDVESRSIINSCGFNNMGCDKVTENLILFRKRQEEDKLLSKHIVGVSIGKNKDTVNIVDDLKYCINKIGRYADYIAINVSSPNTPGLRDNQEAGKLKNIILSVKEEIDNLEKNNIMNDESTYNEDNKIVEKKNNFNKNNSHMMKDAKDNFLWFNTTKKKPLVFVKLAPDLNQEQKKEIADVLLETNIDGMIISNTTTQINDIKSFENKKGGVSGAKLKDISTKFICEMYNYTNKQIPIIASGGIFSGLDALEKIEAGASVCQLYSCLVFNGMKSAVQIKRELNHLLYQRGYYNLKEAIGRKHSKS

As to `CCOC(=O)[C@H]1C/C=C/C[C@H](C(=O)OCC)C(=O)O[C@H]2[C@@H](OC)O[C@H](CO)[C@@H](OC(=O)Nc3ccc4c(c3)OCO4)[C@@H]2OC1=O`, the z-score was -2.58 in experiment [1]; -0.256 in [2]; -5 in experiment [3]; -3.35 in [4]; -4.14 in experiment [5]; -3.1 in experiment [6]. The z-score in experiment [7] is 1.56 (inactive); in experiment [8] it was -0.975; in experiment [9] it was -1.75; in [10], -5 (inactive); in experiment [11] it was -4.19; in experiment [12], 0.273 (inactive). Moreover, the z-score in experiment [13] was -6.98 (inactive); in experiment [15], 1.2 (inactive); in [16] it was 1.06 (inactive); in [17], 1.03 (inactive); in experiment [18], 1.53 (inactive); in [19] it was -6.84. Further, the composite z-score in experiment [14] was 0.0446 (inactive); in [20], -0.102.
For the molecule `CCOC(=O)C[C@H]1[C@H](OC(=O)c2ccc(-c3ccccc3)cc2)[C@@H](NC(=O)c2ccc3ccccc3c2)c2cc(OCCCO)ccc2N1C(=O)Cc1ccc(OC)cc1`, the z-score was 0.0289 in [1]; 0.965 in experiment [2]; 0.0837 in experiment [3]; -0.379 in experiment [4]; 0.0182 in experiment [5]; 2.96 in experiment [6]. Also, the z-score in [7] is -0.000915 (inactive); in experiment [8] it was 0.462; in experiment [9], 0.189; in experiment [10], 0.24 (inactive); in [11], 0.339; in experiment [12], -0.461 (inactive). Further, the z-score in [13] was 0.158 (inactive); in experiment [15], -0.501 (inactive); in [16] it was -0.169 (inactive); in [17] it was 0.281 (inactive); in [18], 0.454 (inactive); in experiment [19], 0.507. The composite z-score in experiment [14] is -0.173 (inactive); in [20], 0.144.
For `C=CC[C@@]1(C(=O)N2CCOCC2)N=C(c2ccc(OCCCO)cc2)O[C@@H]1c1ccccc1N=[N+]=[N-]`, the z-score in [1] is -0.168; in experiment [2] it was 1.02; in [3], 0.249; in experiment [4], -0.791; in experiment [5], -1.96; in experiment [6] it was 1.38. Moreover, the z-score in experiment [7] is 1.57 (inactive); in [8], -0.97; in experiment [9] it was -1.71; in [10], -0.915 (inactive); in experiment [11], -0.268; in [12], -1.24 (inactive). Besides, the z-score was -1.64 (inactive) in experiment [13]; -0.236 (inactive) in experiment [15]; 0.367 (inactive) in [16]; 0.992 (inactive) in experiment [17]; 0.123 (inactive) in [18]; -1.33 in experiment [19]. Besides, the composite z-score in experiment [14] is 0.443 (inactive); in [20], 0.117.
Take `COc1ccc(C(O)C2C=CC3C(=O)N(C)C(=O)C3N2Nc2ccccc2)cc1OCc1ccccc1` (stereo not given): the z-score in experiment [1] was -0.433; in experiment [2] it was -0.621; in [3] it was -0.269; in [4] it was -0.23; in experiment [5], -0.427; in experiment [6] it was -1.7. Besides, the z-score in [7] was -0.989 (inactive); in [8], 0.324; in [9], 0.0666; in experiment [10], 1.88 (inactive); in experiment [11], 0.043; in experiment [12] it was -12.9 (active). Moreover, the z-score in experiment [13] was -0.157 (inactive); in [15], 1.03 (inactive); in [16] it was 1.17 (inactive); in experiment [17], -1.02 (inactive); in experiment [18] it was -1.05 (inactive); in experiment [19], -0.543. Besides, the composite z-score in experiment [14] was 0.669 (inactive); in [20] it was 0.209.
